Among all 360,000 compounds or so, about 2,300 (0.64%) were called active.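 Rule for the calls: active = compounds giving at least 50% protection of heart cells from peroxide-induced death in the single-dose screen, raw or plate-pattern-corrected value; inactive = the rest.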 The full list was thinned out, with actives kept by preference.
assay: cardioprotection against H2O2-induced cell death, primary screen, uHTS, H9c2 cells, ATPLite luminescence (AID 588492); conditions: H9c2 cardiomyocytes, H2O2 injury protection, 2 h, at 20 µM, active compounds read high;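 note: 0% = DMSO wells with peroxide and 100% = DMSO wells without peroxide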

SMILES	protection from H2O2 cell death
CCN(CC)Cc1nc2sc(C)c(C)c2c(=O)[nH]1	12.4% (inactive)
CCc1ccc(OCC(=O)NCC(c2ccc(Cl)cc2)N2CCCCC2)cc1 (stereo not drawn)	2.7% (inactive)
CCN(CC(=O)NC(C)C)C(=O)CCNC(=O)c1ccc(Cl)cc1	-0.7% (inactive)
Cc1cc(C(F)F)nn1CC(=O)NC1CCCCCC1	-3.7% (inactive)
C/C(=N\NS(=O)(=O)c1ccccc1)c1c(O)cc(C)oc1=O	-1% (inactive)
COc1ccc2[nH]c(=O)c(CN(CC3CCCO3)C(=O)Nc3ccccc3)cc2c1 (stereo not drawn)	11.7% (inactive)
COc1ccc([C@H]2N[C@]3(CCCN(CC4CCCCC4)C3=O)[C@H]3C(=O)N(C)C(=O)[C@@H]23)cc1	5.5% (inactive)
CC(Oc1ccc(Cl)cc1)C(=O)OCC(=O)Nc1ncc(Cl)cc1Cl (stereo not drawn)	7.1% (inactive)
Cc1nc2c(OCc3ccc(Cl)cc3)cccn2c1N(C)Cc1cccs1	-9.7% (inactive)
c1ccc(Cc2nn3c(Cn4cnc5ccccc54)nnc3s2)cc1	-4.9% (inactive)
Cc1nc2ccccc2n1CC(=O)N/N=C/c1cccs1	-3.1% (inactive)
O=C(Nc1ccc(C(=O)O)cc1)/C(=C/c1ccc([N+](=O)[O-])cc1)NC(=O)c1ccccc1	4.6% (inactive)
NC(=O)CSC1=Nc2ccccc2C2=NC(CCC(=O)NCc3ccc(F)cc3)C(=O)N12 (stereo not drawn)	2.5% (inactive)
Cc1ccc(C)c(NC(=O)CSc2nc3c(oc4ccccc43)c(=O)n2-c2ccccc2)c1	-6.4% (inactive)
O=C(N/N=C/c1ccccc1O)/C(=C/c1ccccc1)CCO	35.8% (inactive)
CCCc1c(C)nc2scc(-c3ccc(Cl)cc3)n2c1=O	-0.2% (inactive)
CCCCC(=O)NC(c1ccc(OC)c(OC)c1)c1ccc2cccnc2c1O (stereo not drawn)	36.9% (inactive)
CCOC(=O)c1cnc2nc(SCc3ccccc3Cl)[nH]n2c1=O	-2.4% (inactive)
CCn1c(/C=N/NC(=O)c2ccc(OC)cc2)nc2ccccc21	50.7% (active)
CCNC(=O)C1(C)CCCN(Cc2noc(-c3ccccc3OC)n2)C1 (stereo not drawn)	-1.9% (inactive)
COc1ccccc1OCCn1c(SCC(N)=O)nc2ccccc21	3.9% (inactive)
O=C(COc1cccc2c1CCNC2=O)NC1CCCCC1	56.1% (active)
COC(=O)c1ccc(CSc2nnc(N)s2)o1	-10.8% (inactive)
CSc1nc(-c2ccccc2)nc(C(Cl)Cl)n1	-2.9% (inactive)

SMILES	protection from H2O2 cell death
CCN(CC)c1ccc(S(=O)(=O)N2CCCCC2)cc1NC(=O)C1=COCCO1	-3.5% (inactive)
CCOC(=O)N1CCN(C(c2cccnc2)c2ccc3cccnc3c2O)CC1 (stereo not drawn)	69.3% (active)
O=C(NCCc1ccccc1)/C(=C\c1ccc([N+](=O)[O-])cc1)NC(=O)c1ccccc1	16.6% (inactive)
Nc1ccc2nc3c(=O)[nH]c(=S)[nH]c3nc2c1	-6.1% (inactive)
N#Cc1ncc(C(F)(F)F)cc1Oc1cccnc1	-0.3% (inactive)
O=C(COC(=O)c1cccc(Cl)c1)NC1CCCCCCC1	-3.2% (inactive)
C/C(=N\NC(=O)c1cccc([N+](=O)[O-])c1)c1cccnc1	9.5% (inactive)
Cc1nn(-c2ccccc2)c(C)c1/C=N/NC(=O)CSc1nc2ccccc2c(=O)n1-c1ccccc1	22.5% (inactive)
c1ccc(C(=NNc2nc3ccccc3s2)c2ccccn2)cc1	51.5% (active)
O=C(CN1C(=O)C2C3C=CC(C3)C2C1=O)Nc1nc(-c2ccccn2)cs1 (stereo not drawn)	51.3% (active)
Cc1ccc(-c2csc(NC(=O)Cn3[nH]c(=O)c4ccccc4c3=O)n2)cc1	52% (active)
COc1ccc(-c2[nH]ncc2CN(C)Cc2cccnc2)c(F)c1	-2.7% (inactive)
O=C(OCc1cn([C@H]2C[C@H](c3ccccc3)N(C(=O)c3cccs3)C[C@@H]2O)nn1)c1ccccc1	-0.9% (inactive)
Oc1ccc(Br)cc1C=Nc1ccc2[nH]ncc2c1	63.8% (active)
CCn1c2ccc(F)cc2c2nnc(SCCN3CCOCC3)nc21	3.7% (inactive)
NC(=NC(=O)c1ccccc1)C1=C(O)CCC1=O	-0.2% (inactive)
CCOC(=O)Cc1csc(SCC(=O)Nc2ccc(C)cc2F)n1	-15.1% (inactive)
N#Cc1ccc(C(c2ccc(C#N)cc2)n2cncn2)cc1	2.5% (inactive)
O=C(NN=Cc1ccc2c(c1)CCC2)c1ccccc1O	-17.8% (inactive)
O=C(CSc1ncn[nH]1)Nc1nc2c(F)c(F)c(F)cc2s1	-1.5% (inactive)
COc1ccccc1NS(=O)(=O)c1ccc(C)c(C(=O)NNC(=O)c2csc(N3CCOCC3)n2)c1	8.3% (inactive)
COc1ccc(-c2nn3c(-c4ccccc4)nnc3s2)cc1OC	63.1% (active)
CCCn1c(SCC(=O)Nc2ccc(C)c(S(=O)(=O)N3CCOCC3)c2)n[nH]c1=O	6.6% (inactive)
O=C(CNC(=O)c1ccc(Cl)cc1Cl)NCC(=O)Nc1ccccc1N1CCOCC1	-2.6% (inactive)

SMILES	protection from H2O2 cell death
CCc1ccc(/C=N/NC(=O)c2nnn(-c3nonc3N)c2CN2CCc3ccccc32)cc1	-2.2% (inactive)
COc1ccc2[nH]c(=O)c(CNc3ccc(C)c(C)c3)cc2c1	57.7% (active)
Cc1nc(S(=O)(=O)c2ccc(Br)cc2)nc2c1CCC2	-2.2% (inactive)
C[C@@H]1C(c2ccc(F)cc2)=NN(c2ccc(Br)cc2)[C@H]1C(=O)N1CCOC1=O	-1.3% (inactive)
O=C(CN1C(=O)c2cccnc2Oc2ccc(Cl)cc21)Nc1ccc(F)cc1	21.7% (inactive)
COc1cc(-c2nnc(NC(=O)C3=COCCO3)o2)cc(OC)c1OC	-5.7% (inactive)
Cc1ccc(C)c(NC(=O)COC(=O)c2nn(C)c(=O)c3ccccc23)c1	7% (inactive)
CCO[C@H]1OC(C(=O)N2CCOCC2)=C[C@@H](c2ccc3c(c2)OCO3)[C@@H]1CCCO	2.8% (inactive)
OC(c1cc(Cl)cc(Cl)c1)c1ncc(-c2ccccc2C(F)(F)F)[nH]1 (stereo not drawn)	-8.9% (inactive)
O=C(NCC(=O)N(CC1CCCO1)C(C(=O)NC1CCCCC1)c1ccccc1)c1ccco1 (stereo not drawn)	2.8% (inactive)
Clc1ccc(C2=CSC3=Nc4cccc5cccc(c45)N23)cc1	-4.9% (inactive)
C[C@@H]1CN([C@H](C)CO)S(=O)(=O)c2ccc(C#C[C@@H](C)O)cc2O[C@@H]1CN(C)Cc1ccc(-c2ccccc2)cc1	-5.2% (inactive)
O=C(Cn1[nH]c(=O)c2ccccc2c1=O)Nc1cccc(-c2nnc3n2CCCCC3)c1	23.4% (inactive)
Cc1ccc(OCCNC(=O)CCNS(=O)(=O)c2ccc(Br)cc2)cc1	-2.6% (inactive)
CC(C)=CCc1ccc(O)c(=O)cc1C(C)C	54.2% (active)
O=C(c1ccc(N2CCOCC2)c([N+](=O)[O-])c1)N1CCN(S(=O)(=O)c2cccs2)CC1	-4.8% (inactive)
COc1ccc(CCNC(=O)CCn2c(=O)c3ccccc3n(CC(=O)NCC3CCCO3)c2=O)cc1OC (stereo not drawn)	7.8% (inactive)
CC(=O)Nc1cccc(-c2cc(NC=O)c3ncc(-c4ccc(F)c(Cl)c4)n3c2)c1	47.5% (inactive)
COc1cc(OC)nc(N/N=C(\c2ccccc2)c2ccncc2)n1	-2.9% (inactive)
COC(=O)C1=C(C)NC2=C(C(=O)c3ccccc32)C1c1ccc(-c2ccc(C(=O)O)cc2)o1 (stereo not drawn)	60.9% (active)
O=c1c2ccccc2ncn1/N=C/c1ccccc1	-10.6% (inactive)
CCCCCN(C(=O)NC(=O)Nc1ccccc1C)S(C)(=O)=O	-4.1% (inactive)
Cc1ccc(C(=O)N(CC(=O)NC2CCCC2)c2ccc(F)cc2)s1	-2.3% (inactive)
CCc1nc(Nc2ccc3nccnc3c2)c2oc3ccccc3c2n1	53.3% (active)

SMILES	protection from H2O2 cell death
O=C(Nc1nnc(-c2ccccc2)o1)c1cccc(S(=O)(=O)N2CCOCC2)c1	10.2% (inactive)
Cc1nccn1-c1ccc(NC(=O)[C@H]2O[C@@H](n3cnc4c(N)ncnc43)[C@H](O)[C@@H]2O)cc1	4.5% (inactive)
Cc1ccccc1NC(=O)COc1cccc2c1CCNC2=O	70.7% (active)
CN(C)C(CNC(=O)CCCOc1ccccc1)c1ccco1 (stereo not drawn)	4.6% (inactive)
O=C1N[C@H](Cc2c[nH]c3ccccc23)COC(=O)[C@H](Cc2ccc(F)cc2)C/C=C\C[C@H]1CC(=O)N(CCO)Cc1ccccc1	51.5% (active)
O=C(N/N=C/c1sc(N2CCCCC2)nc1-c1cccs1)c1cccnc1	56.3% (active)
COc1ccc(S(=O)(=O)N2CCN(CC(=O)NCC3(N4CCOCC4)CCCCC3)CC2)cc1	3% (inactive)
CCC(=O)Nc1ccccc1C(=O)N1CCN(Cc2ccccc2)CC1	5.1% (inactive)
N=c1ccn(CC(=O)NC(N)=O)c2ccccc12	4.5% (inactive)
COc1ccccc1C(=O)C(O)c1ccccc1OC (stereo not drawn)	1.8% (inactive)
COc1ccc(CCn2c(=N)c(C(=O)NCC3CCCO3)cc3c(=O)n4cccc(C)c4nc32)cc1OC (stereo not drawn)	59.6% (active)
CCC(=O)Oc1cccc(C(=O)Nc2ccc(-c3nnc(-c4ccco4)o3)cc2)c1	77.3% (active)
O=C(NCC(O)c1nc2ccccc2[nH]1)c1ccc(Br)cc1 (stereo not drawn)	-3.3% (inactive)
COc1ccc(-c2cc(NC=O)c3ncc(-c4cc(OC)c(OC)c(OC)c4)n3c2)c(OC)c1	17.5% (inactive)
CCOc1cc(N2CCOCC2)c(OCC)cc1NC(=O)C1=NN(c2cccc(C)c2)C(=O)CC1	15.6% (inactive)
COc1ccc(/C=C2/S/C(=N/N=C3\CC4CCC3(C)C4(C)C)NC2=O)cc1 (stereo not drawn)	-7.9% (inactive)
CCn1c(C(O)c2cc(OC)ccc2OC)nc2ccccc21 (stereo not drawn)	-3.6% (inactive)
CC(C)=CCc1c(O)c(CC=C(C)C)c2occ(-c3ccc(O)cc3)c(=O)c2c1O	-14.3% (inactive)
N#Cc1ccc(OCC(=O)Nc2nc(-c3ccccn3)cs2)cc1	69.2% (active)
COCCNC(=S)c1ccc(OC)cc1	5.4% (inactive)
O=C(Cc1ccccc1)N/N=C/c1ccc(Cl)cc1Cl	-15.4% (inactive)

— PubChem BioAssay AID588492 (Sanford-Burnham Center for Chemical Genomics, 2011)
